± gives the standard deviation of the averaged measurements.
How the values were obtained:
ES2 = test: cell viability relative to DMSO control (MTS) (fraction of DMSO control); higher = more viable cells / less growth inhibition; conditions: 10 µM; 48 h
How it was run: (§1)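 A 367-compound […] library was tested at a final concentration of 10 µM on TOV-21G and ES2 clear cell carcinoma cells (5000 cells per well, 96-well plates, pre-grown 24 h), with control wells receiving vehicle only. Following 48 h of exposure, CellTiter 96 AQueous One Solution was used as the manufacturer directs. This MTS assay gives cell viability as a fraction of the vehicle control.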

TOV-21G = test: as above; conditions: 10 µM; 48 h
How it was run: as §1

SMILES	cell viability (ES2)	cell viability (TOV-21G)
CN(C)S(=O)(=O)c1ccc2c(c1)/C(=C/c1cc3c([nH]1)CCCC3)C(=O)N2	1.03	0.891
Clc1ccccc1CNCC1CCC(CNCc2ccccc2Cl)CC1 (stereo not drawn)	0.789	1.03
C[C@@H](Oc1cc(-c2cnn(C3CCNCC3)c2)cnc1N)c1c(Cl)ccc(F)c1Cl [crizotinib]	0.34	0.333
Cc1cc(C=C2C(=O)C=CC2=O)cc(C)c1O	0.801	1.21
CC(C)CC(=O)N[C@H](C(=O)N[C@H](C(=O)N[C@@H](CC(C)C)[C@@H](O)CC(=O)N[C@@H](C)C(=O)N[C@@H](CC(C)C)[C@@H](O)CC(=O)O)C(C)C)C(C)C [Pepstatin A]	0.807	1.18
O=C(NCc1ccccc1)c1csc(Nc2ccncn2)n1 [Thiazovivin]	0.941	1.04
CS(=O)(=O)Nc1ccc([N+](=O)[O-])cc1OC1CCCCC1	0.933	1.02
N=C(N)NC(=O)c1nc(Cl)c(N)nc1N [Amiloride]	1.16	1.24
Cc1cnc(-c2cnc(NCCNc3ccc(C#N)cn3)nc2-c2ccc(Cl)cc2Cl)[nH]1	1.05	0.888
C[C@@H]1C[C@H]2[C@@H]3CCC4=CC(=O)C=C[C@]4(C)[C@@]3(F)[C@@H](O)C[C@]2(C)[C@@]1(O)C(=O)CO [Dexamethasone]	1.01	1.29
COc1cc2c(NC3CCN(C(C)C)CC3)nc(C3CCCCC3)nc2cc1OCCCN1CCCC1	0.337	0.486
CC(C)[C@H](CO)Nc1nc(Nc2cccc(Cl)c2)c2ncn(C(C)C)c2n1 [Purvalanol A]	0.815	0.652
CC(C)C[C@H](NC(=O)[C@@H](O)[C@H](N)Cc1ccccc1)C(=O)O [Bestatin]	0.885	1.13
CC(=O)N[C@@H](CS)C(=O)O [N-Acetyl-L-cysteine]	1.04	0.965
COc1cc2ncc(-c3ccccc3)nc2cc1OC	0.862 ± 0.058	0.955 ± 0.13
COC(=O)CNC(=O)C(=O)OC [Dimethyloxalylglycine]	1.23	0.917
COc1ccc(COc2ccc(Cc3cnc(N)nc3N)cc2OC)cc1 [cFMS Receptor Tyrosine Kinase Inhibitor]	0.942	1.01
CCCCC(=O)Oc1ccccc1C(=O)O [Valeryl salicylate]	0.917	1.01
Cc1nc2sccn2c(=O)c1CCN1CCC(=C(c2ccccc2)c2ccc(F)cc2)CC1	0.963	1.04
N#C/C(=C\c1ccc(O)c(O)c1)C(=O)NCc1ccccc1	0.891 ± 0.39	1 ± 0.013
COc1cc(/C=C(\C#N)C(N)=O)cc(CSc2nc3ccccc3s2)c1O	0.978 ± 0.072	1.067 ± 0.0093
CC(C)(C)NC(=O)[C@H]1CC[C@H]2[C@@H]3CC[C@H]4NC(=O)C=C[C@]4(C)[C@H]3CC[C@]12C [Finasteride]	1.3	0.952
CS(=O)(=O)c1ccc(C(=O)Nc2ccc(Cl)c(-c3ccccn3)c2)c(Cl)c1 [Vismodegib]	0.967	0.897
O=C(c1cc(Cc2n[nH]c(=O)c3ccccc23)ccc1F)N1CCN(C(=O)C2CC2)CC1 [Olaparib]	0.77	0.888
O=C([O-])c1ccccc1O.[Na+] [Sodium salicylate]	0.785	1.27
COc1cc([C@@H]2c3cc4c(cc3[C@@H](O[C@@H]3O[C@@H]5CO[C@@H](C)O[C@H]5[C@H](O)[C@H]3O)[C@H]3COC(=O)[C@H]23)OCO4)cc(OC)c1O [Etoposide (VP-16)]	0.655	0.658
COc1c(C=O)c(O)cc2c1C(=O)c1ccccc1C2=O [Damnacanthal]	1.05 ± 0.021	0.974 ± 0.19
COc1cc2c(cc1OC)-c1[nH]nc(Nc3cccc(F)c3)c1C2 [PDGF receptor tyrosine kinase inhibitor IV]	0.288	0.297
c1ccc2c(-c3cnn4cc(-c5ccc(N6CCNCC6)cc5)cnc34)ccnc2c1	0.267	0.344
